For seven compounds, inhibition results are on record in ChEMBL document CHEMBL1961873, “Compounds: GSK PKIS; Assays: Nanosyn kinase panel” (2012).

In test [1] the target is T1, Tyrosine-protein kinase ITK/TSK (Homo sapiens) (UniProt Q08881).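 Also: values are mean percent inhibition of ITK from the GSK PKIS screen.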
T1 sequence (whole entry): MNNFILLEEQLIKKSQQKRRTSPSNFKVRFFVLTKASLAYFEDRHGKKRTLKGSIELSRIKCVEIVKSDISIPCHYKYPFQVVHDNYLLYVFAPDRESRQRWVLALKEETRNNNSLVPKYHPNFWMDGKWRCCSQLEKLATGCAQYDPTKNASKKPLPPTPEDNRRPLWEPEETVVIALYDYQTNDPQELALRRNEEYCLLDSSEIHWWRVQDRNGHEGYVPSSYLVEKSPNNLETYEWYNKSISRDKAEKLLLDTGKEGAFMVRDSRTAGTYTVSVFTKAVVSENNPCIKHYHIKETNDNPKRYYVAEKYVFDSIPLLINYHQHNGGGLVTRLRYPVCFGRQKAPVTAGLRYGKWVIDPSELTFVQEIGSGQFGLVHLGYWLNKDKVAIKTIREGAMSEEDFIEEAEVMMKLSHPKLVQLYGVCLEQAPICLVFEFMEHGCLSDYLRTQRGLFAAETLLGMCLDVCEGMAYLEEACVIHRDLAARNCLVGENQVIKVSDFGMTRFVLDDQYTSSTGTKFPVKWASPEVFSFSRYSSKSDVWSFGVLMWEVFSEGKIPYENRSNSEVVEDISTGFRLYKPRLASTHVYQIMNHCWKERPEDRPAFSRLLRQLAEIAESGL
The settings on record: at 1 µM.

For test [2], the target named is Tyrosine-protein kinase JAK1 (Homo sapiens) (UniProt P23458). The following applies: at 0.1 µM.
Test [3] shares this target. The settings on record: at 1 µM.
In test [4] the target is Tyrosine-protein kinase JAK2 (Homo sapiens) (UniProt O60674). The settings on record: at 0.1 µM.
Test [5] has the same target. The settings on record: at 1 µM.
Test [6] deals with T2, Tyrosine-protein kinase JAK3 (Homo sapiens) (UniProt P52333).
T2 sequence (whole entry): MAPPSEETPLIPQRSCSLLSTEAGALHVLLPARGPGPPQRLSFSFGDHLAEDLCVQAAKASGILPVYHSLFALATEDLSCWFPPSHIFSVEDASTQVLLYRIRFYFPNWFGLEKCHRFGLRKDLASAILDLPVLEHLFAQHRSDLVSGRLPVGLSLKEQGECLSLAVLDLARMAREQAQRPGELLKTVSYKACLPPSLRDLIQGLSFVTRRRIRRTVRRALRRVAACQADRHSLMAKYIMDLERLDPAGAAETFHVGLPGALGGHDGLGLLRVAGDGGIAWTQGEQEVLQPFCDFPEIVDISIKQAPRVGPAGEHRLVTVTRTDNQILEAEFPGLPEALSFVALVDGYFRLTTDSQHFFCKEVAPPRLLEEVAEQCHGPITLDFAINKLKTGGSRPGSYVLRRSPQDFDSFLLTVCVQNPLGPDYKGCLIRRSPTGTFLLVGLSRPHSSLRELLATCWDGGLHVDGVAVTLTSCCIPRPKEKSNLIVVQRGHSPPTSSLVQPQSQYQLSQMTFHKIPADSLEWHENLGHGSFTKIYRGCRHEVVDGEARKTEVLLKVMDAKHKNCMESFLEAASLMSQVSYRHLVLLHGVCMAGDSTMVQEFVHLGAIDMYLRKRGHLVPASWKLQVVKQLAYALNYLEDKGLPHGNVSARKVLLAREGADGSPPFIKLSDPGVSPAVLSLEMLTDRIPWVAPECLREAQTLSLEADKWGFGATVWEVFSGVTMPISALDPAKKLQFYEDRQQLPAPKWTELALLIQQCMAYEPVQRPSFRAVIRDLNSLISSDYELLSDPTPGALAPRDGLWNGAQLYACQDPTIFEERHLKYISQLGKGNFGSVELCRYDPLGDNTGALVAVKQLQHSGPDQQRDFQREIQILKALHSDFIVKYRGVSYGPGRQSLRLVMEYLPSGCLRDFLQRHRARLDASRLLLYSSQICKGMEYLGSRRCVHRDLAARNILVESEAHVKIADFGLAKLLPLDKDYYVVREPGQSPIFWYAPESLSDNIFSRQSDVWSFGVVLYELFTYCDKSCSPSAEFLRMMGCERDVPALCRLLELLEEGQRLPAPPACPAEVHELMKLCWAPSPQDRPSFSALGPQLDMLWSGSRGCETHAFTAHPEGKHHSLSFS
The settings on record: at 0.1 µM.

Test [7] concerns the target T2, Tyrosine-protein kinase JAK3 (Homo sapiens). The settings on record: at 1 µM.
Test [8] concerns the target Vascular endothelial growth factor receptor 2 (Homo sapiens) (UniProt P35968). The following applies: at 0.1 µM.
The target is the same in test [9]. The settings on record: at 1 µM.
In test [10] the target is Mast/stem cell growth factor receptor Kit (Homo sapiens) (UniProt P10721). The following applies: at 0.1 µM.
Test [11] shares this target. The settings on record: at 1 µM.
The subject of test [12] is Mast/stem cell growth factor receptor Kit (Homo sapiens), P10721 [D816V]. The settings on record: at 0.1 µM.
Test [13] shares this test system. The following applies: at 1 µM.
Test [14] relates to Mast/stem cell growth factor receptor Kit (Homo sapiens), P10721 [T670I]. The following applies: at 0.1 µM.
The test system is the same in test [15]. The settings on record: at 1 µM.
Test [16] concerns Mast/stem cell growth factor receptor Kit (Homo sapiens), P10721 [V560G]. The settings on record: at 0.1 µM.
For test [17] the test system is unchanged. The following applies: at 1 µM.
In test [18] the target is Tyrosine-protein kinase Lck (Homo sapiens) (UniProt P06239). The settings on record: at 0.1 µM.
Test [19] shares this target. The following applies: at 1 µM.
The target of test [20] is Leukocyte tyrosine kinase receptor (Homo sapiens) (UniProt P29376). The settings on record: at 0.1 µM.

Several values for one entry are separate records, joined by “and”; a condition that tells them apart may be missing. Equal values may be shown once.

Chain of Vascular endothelial growth factor receptor 2 (Homo sapiens) (P35968 whole entry): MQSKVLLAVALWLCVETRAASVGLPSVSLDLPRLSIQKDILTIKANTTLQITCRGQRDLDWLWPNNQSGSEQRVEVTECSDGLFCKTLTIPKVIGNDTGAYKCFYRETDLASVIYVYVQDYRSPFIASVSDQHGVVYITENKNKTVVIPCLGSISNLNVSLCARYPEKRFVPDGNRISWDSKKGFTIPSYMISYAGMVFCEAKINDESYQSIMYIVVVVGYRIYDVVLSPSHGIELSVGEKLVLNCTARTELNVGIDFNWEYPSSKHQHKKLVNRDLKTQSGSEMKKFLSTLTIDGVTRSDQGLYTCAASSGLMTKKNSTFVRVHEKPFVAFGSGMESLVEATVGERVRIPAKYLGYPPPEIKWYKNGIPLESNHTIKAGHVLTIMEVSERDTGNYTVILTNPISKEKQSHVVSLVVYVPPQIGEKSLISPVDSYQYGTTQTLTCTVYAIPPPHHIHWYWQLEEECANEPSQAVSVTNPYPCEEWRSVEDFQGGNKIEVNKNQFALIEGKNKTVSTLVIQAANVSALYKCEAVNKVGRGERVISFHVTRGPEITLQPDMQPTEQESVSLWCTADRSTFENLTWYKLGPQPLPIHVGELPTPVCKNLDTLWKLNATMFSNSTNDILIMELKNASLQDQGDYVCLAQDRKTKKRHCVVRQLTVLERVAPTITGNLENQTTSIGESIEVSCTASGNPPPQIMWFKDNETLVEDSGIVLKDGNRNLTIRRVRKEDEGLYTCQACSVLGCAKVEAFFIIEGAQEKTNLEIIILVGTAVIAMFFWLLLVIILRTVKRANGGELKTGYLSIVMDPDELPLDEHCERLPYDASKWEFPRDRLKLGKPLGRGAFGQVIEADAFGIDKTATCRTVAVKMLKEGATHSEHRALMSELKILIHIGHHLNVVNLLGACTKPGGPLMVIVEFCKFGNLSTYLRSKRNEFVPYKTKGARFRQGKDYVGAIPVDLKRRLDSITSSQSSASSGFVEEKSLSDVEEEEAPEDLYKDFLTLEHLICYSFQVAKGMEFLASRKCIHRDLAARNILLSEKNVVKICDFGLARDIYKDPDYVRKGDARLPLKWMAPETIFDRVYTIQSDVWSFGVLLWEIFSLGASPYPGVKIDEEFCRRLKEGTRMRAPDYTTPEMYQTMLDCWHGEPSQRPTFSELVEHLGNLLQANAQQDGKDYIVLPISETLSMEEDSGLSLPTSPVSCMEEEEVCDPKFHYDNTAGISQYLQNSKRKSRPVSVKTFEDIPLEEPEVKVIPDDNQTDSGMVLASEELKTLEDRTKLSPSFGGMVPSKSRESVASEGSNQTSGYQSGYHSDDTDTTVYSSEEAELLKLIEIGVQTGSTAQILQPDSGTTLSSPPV
Chain of Leukocyte tyrosine kinase receptor (Homo sapiens) (P29376 whole entry): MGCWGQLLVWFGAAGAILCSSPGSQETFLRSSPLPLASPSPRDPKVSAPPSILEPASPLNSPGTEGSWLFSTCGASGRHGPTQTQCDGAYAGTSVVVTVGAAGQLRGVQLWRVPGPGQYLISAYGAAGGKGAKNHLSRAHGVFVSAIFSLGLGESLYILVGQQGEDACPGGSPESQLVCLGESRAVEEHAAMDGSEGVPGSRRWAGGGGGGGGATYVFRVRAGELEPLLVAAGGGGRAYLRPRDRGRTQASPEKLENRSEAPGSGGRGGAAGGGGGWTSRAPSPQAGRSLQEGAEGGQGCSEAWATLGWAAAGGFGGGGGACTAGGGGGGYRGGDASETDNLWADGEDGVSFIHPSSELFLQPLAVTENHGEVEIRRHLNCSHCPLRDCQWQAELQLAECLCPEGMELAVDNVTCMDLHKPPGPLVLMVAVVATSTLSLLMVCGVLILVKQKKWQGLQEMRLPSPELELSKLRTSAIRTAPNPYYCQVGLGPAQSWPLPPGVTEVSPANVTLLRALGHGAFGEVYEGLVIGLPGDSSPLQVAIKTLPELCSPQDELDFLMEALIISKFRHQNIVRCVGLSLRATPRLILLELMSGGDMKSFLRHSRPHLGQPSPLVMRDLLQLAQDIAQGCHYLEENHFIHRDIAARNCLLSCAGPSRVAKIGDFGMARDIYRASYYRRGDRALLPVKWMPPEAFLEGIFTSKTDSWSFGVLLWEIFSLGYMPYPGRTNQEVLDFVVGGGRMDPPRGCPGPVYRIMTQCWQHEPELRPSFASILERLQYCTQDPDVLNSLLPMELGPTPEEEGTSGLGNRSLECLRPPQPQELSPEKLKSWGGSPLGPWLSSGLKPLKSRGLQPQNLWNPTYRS
Chain of Tyrosine-protein kinase JAK1 (Homo sapiens) (P23458 whole entry): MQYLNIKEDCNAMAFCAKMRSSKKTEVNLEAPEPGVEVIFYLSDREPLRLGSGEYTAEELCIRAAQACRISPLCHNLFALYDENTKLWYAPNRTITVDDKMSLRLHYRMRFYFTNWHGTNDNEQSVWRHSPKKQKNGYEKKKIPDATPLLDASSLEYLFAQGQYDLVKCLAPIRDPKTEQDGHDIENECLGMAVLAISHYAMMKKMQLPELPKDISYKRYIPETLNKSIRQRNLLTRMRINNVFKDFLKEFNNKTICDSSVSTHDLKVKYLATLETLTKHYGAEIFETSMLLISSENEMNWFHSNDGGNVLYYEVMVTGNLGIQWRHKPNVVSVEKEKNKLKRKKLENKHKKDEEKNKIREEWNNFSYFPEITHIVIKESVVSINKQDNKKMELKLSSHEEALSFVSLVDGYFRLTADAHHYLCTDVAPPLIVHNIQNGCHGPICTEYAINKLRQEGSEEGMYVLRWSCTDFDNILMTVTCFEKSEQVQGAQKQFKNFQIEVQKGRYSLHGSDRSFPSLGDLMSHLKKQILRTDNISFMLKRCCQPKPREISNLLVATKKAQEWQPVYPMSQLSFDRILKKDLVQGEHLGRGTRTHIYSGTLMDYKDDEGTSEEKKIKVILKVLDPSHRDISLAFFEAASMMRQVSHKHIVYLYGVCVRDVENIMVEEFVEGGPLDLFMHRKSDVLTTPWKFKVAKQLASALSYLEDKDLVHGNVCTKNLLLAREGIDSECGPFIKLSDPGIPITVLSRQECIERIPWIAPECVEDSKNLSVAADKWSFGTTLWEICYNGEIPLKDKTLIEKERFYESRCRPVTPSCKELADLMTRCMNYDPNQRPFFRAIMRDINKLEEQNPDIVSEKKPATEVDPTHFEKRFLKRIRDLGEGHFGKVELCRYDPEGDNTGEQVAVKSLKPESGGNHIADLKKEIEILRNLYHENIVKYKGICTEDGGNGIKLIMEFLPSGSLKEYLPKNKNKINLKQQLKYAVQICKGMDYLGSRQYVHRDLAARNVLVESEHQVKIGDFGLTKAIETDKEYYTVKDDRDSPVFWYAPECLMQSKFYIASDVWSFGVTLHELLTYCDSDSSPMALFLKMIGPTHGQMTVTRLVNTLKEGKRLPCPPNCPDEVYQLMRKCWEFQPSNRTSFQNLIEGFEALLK
Chain of Mast/stem cell growth factor receptor Kit (Homo sapiens), P10721 [V560G] (P10721 whole entry V560G): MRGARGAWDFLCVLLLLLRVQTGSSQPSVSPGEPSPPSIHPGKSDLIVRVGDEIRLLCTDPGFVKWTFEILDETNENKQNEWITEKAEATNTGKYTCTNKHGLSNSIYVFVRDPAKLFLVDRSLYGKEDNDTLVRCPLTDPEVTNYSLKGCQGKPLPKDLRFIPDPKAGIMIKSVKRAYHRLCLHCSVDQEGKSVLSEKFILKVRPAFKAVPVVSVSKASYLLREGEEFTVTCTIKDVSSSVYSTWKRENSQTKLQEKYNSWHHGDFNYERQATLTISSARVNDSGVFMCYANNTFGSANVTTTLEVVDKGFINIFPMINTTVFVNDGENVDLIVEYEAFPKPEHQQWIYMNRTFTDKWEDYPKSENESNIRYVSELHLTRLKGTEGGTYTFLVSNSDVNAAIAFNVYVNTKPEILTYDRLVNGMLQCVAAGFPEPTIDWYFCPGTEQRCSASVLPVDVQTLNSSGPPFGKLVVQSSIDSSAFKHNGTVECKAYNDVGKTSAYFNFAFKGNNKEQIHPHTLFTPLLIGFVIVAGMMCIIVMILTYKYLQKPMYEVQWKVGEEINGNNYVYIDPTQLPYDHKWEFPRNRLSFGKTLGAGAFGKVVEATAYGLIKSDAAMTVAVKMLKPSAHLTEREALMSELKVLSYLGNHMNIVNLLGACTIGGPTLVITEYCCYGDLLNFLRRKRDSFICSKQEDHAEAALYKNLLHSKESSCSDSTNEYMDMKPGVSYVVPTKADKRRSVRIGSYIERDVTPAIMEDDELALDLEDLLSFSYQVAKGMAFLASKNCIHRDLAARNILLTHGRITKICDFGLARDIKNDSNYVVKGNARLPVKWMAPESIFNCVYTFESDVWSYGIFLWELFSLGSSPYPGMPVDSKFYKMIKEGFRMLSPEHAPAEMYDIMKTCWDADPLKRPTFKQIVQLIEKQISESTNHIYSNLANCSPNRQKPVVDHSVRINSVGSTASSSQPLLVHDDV
Chain of Tyrosine-protein kinase Lck (Homo sapiens) (P06239 2-509 limits assumed): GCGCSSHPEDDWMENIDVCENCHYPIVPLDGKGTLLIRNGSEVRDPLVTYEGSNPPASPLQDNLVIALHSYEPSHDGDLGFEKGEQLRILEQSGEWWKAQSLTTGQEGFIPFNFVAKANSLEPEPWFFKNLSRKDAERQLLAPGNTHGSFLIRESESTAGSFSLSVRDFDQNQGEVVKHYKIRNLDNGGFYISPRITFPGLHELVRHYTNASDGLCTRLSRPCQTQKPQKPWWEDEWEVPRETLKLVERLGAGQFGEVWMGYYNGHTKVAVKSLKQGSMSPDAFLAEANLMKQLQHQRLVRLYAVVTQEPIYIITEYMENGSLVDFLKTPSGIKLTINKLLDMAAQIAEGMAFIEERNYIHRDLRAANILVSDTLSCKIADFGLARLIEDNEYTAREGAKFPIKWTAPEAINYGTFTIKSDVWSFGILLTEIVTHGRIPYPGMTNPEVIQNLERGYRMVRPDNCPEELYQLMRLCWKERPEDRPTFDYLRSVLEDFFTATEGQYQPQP
Chain of Mast/stem cell growth factor receptor Kit (Homo sapiens) (P10721 whole entry): as the sequence (P10721 whole entry V560G) above, with G560V counted along it
Chain of Mast/stem cell growth factor receptor Kit (Homo sapiens), P10721 [T670I] (P10721 whole entry T670I): as the sequence (P10721 whole entry V560G) above, with G560V, T670I counted along it
Chain of Mast/stem cell growth factor receptor Kit (Homo sapiens), P10721 [D816V] (P10721 whole entry D816V): as the sequence (P10721 whole entry V560G) above, with G560V, D816V counted along it

In general, inhibition refers to the change of the read-out against control, counted positive when it falls. Regarding `COc1cc(N2CCN(C(C)C)CC2)ccc1Nc1nc(Nc2cccc(F)c2C(=O)O)c2cc[nH]c2n1`, the inhibition was 5.92% in test [1]; 4.17% in test [2]; 8.87% in test [3]; 6.66% in test [4]; 2.37% in [5]; -1.39% in test [6]. Further, the inhibition in [7] amounted to 0.51%; in test [8] it was 4.67%; in test [9], 6.45%; in test [10], 2.86%; in test [11] it was 8.76%; in test [12], 3.82%. Also, the inhibition in test [13] is 3.22%; in test [14], 2.33%; in [15], 3.08%; in test [16] it was -0.92%; in test [17], 0.71%; in test [18], 1.92%. For the same compound, the inhibition in [19] worked out at 2.86%; in [20], 66.4%.
As for `Nc1nonc1-c1nc2cnccc2n1C1CC1`, the inhibition was 1.67% and -2.42% in test [1]; 0.26% and 0.62% in test [2]; -0.07% and 3.24% in test [3]; 0.87% and 1.12% in test [4]; 3.76% and 0.55% in test [5]; 4.13% and -4.12% in test [6]. In addition, the inhibition in test [7] is 4.66% and -3.11%; in [8], 14.3% and 13.8%; in test [9] it was 54.2% and 52%; in [10], 4.06% and 2.58%; in [11], 14.9% and 15.5%; in [12], 3.53% and 1.67%. The inhibition was 3.46% and 2.18% in test [13]; 1.4% and 2.21% in test [14]; 6.91% and 8.64% in [15]; -1.94% and 0.52% in [16]; -1.23% and -2.01% in test [17]; 3.06% and -3.03% in [18]. In addition, the inhibition in test [19] was 3.02% and -1.62%; in test [20] it was 2.93% and 1.07%.
Regarding `COc1cc2c(cc1Nc1nc(Nc3cccc(F)c3C(N)=O)c3cc[nH]c3n1)N(C(=O)CN1CCN(C(C)C)CC1)CC2`, the inhibition in test [1] is 4.16%; in [2] it was -0.19%; in test [3] it was -3.81%; in test [4], 0.65%; in [5], 2.21%; in test [6], 0.64%. Moreover, the inhibition in [7] was 6.68%; in test [8], 0.99%; in test [9], 9.98%; in test [10] it was -1.31%; in [11], 1.51%; in [12] it was -0.69%. Moreover, the inhibition was 0.07% in [13]; -0.28% in test [14]; -0.5% in test [15]; -3.41% in [16]; -2.31% in [17]; 2.47% in test [18]. The figures for the inhibition in test [19] and in test [20] were 0.75% and 27.6%, respectively.
Take `Cn1c(-c2nonc2N)nc2cnccc21`: the inhibition in [1] was 1.68%; in test [2] it was 4.75%; in test [3], 2.08%; in [4] it was 1.45%; in test [5], 1.42%; in test [6], -1.06%. The inhibition in [7] is -0.29%; in test [8] it was 4.81%; in test [9] it was 12.2%; in test [10] it was 4.67%; in test [11] it was 5.33%; in test [12] it was 1.72%. The inhibition in test [13] was 2.94%; in test [14], 2.83%; in [15], 2.49%; in test [16], -0.55%; in test [17], -0.31%; in test [18], 2.46%. Further, the inhibition in test [19] was found to be 3.49%; in test [20], 2.56%.
Take `Fc1ccc(Nc2nccc(-c3c(-c4ccc(C(F)(F)F)cc4)nn4ncccc34)n2)cc1F`: the inhibition was 2.42% in [1]; 2.03% in test [2]; 0.13% in test [3]; 1.44% in test [4]; 2.24% in [5]; -1.12% in test [6]. Besides, the inhibition in [7] was 0.59%; in [8] it was 5.73%; in [9], 7.03%; in test [10], 4.14%; in [11], 4.68%; in test [12], 2.15%. The inhibition in test [13] is 2.45%; in test [14] it was 0.78%; in test [15] it was 2.14%; in [16], -1.76%; in test [17], 1.06%; in test [18] it was 3.17%. Also, the inhibition in test [19] was 0.53%; in test [20], 2.82%.
As for `CC1=C(C(=O)Nc2ccc3[nH]nc(C)c3c2)C(c2ccc(C(F)(F)F)cc2)CC(=O)N1` (stereo not given), the inhibition in test [1] worked out at 7.86%; in [2], 38.5%; in [3], 70.7%; in [4], 31.1%; in test [5] it was 82.4%; in [6], 15.6%. The inhibition turned out to be 68.8% in [7]; 5.36% in test [8]; 11% in test [9]; 2.41% in test [10]; 2.22% in [11]; 5.34% in test [12]. Further, the inhibition in test [13] is 1.99%; in test [14], -0.21%; in [15], 1.75%; in [16] it was 0.71%; in [17], -0.03%; in [18] it was 5.93%. Moreover, the values for the inhibition in [19] and in test [20] were 18.8% and 1.5%, respectively.
`Cc1cc(O)cc(C)c1/C=C/c1cncc(C(N)=O)c1`: the inhibition in [1] was 2.12%; in [2], -0.72%; in test [3] it was 2.56%; in [4], 2.3%; in test [5], 2.93%; in test [6] it was -0.77%. The inhibition in test [7] turned out to be 1.29%; in test [8], 4.56%; in test [9], 6.58%; in [10], 16.3%; in test [11], 66.6%; in test [12] it was 3.61%. For the same compound, the inhibition turned out to be 2.03% in [13]; 2.25% in [14]; 1.74% in [15]; 2.69% in test [16]; 22.9% in test [17]; 8.78% in [18]. Also, the inhibition in test [19] came to 44.1%; in test [20], 2.14%.
